{"source": "PubChem BioAssay", "key": {"[1]": {"test": "stimulators of nuclear beta-catenin in C2C12, primary screen, imaging, WNT3A-conditioned medium, mouse C2C12, NPC library (AID 1117326; in the data active = nuclear beta-catenin stimulation mostly above about 4.2%, no sharp cut-off; inactive = mostly below about 10%)", "details": "stronger effect = higher value"}, "[2]": {"test": "stimulators of insulin release from INS-1E, primary screen, cell-based, 5 mM glucose, NPC library (AID 1117329;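 active = compound raises insulin release from rat beta cells at 5 mM glucose, no numeric limit stated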)", "details": "rat INS-1E insulin secretion, at 10 µM, stronger effect = higher value"}, "[3]": {"test": "growth inhibition of GSK3B-pretreated HCT116 cells – cell-based, CellTiter-Glo, 0.2 to 20 µM (AID 1117336;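 active = compounds lowering colon cancer cell viability after pretreatment blocking the GSK3B kinase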)", "details": "HCT116 viability after GSK3B inhibitor, at 20 µM, stronger effect = higher value"}, "[4]": {"test": "inhibition of endothelial tube formation, primary screen, imaging, VEGF stimulated, CD31 staining, tube area, NPC library (AID 1117340;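 active = compound that reduces growth-factor-driven endothelial tube area in a mixed cell culture, no cutoff stated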)", "details": "VEGF-stimulated ADSC/ECFC co-culture, at 10 µM, stronger effect = higher value"}, "[5]": {"test": "glucagon-like peptide 1 release enhancers, primary assay, NCI-H716 cell line, NPC library (AID 1117341;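 active = compound raises GLP1 secretion from the human gut endocrine cells, with no numeric limit stated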)", "details": "NCI-H716 cells, at 10 µM, stronger effect = higher value"}, "[6]": {"test": "HCT116 colon cancer cell growth inhibition, primary screen, CellTiter-Glo luminescence, NPC library (AID 1117342;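 active = compounds that lower survival of HCT116 colon cancer cells in the luminescence readout, no numeric limit stated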)", "details": "at 20 µM (top of the series)"}, "[7]": {"test": "CellTiter-Glo luminescent readout of SW480 viability loss, NPC library primary (AID 1117343;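 active = compounds that lower viability of the colon cancer cells in the luminescence readout, with no numeric limit stated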)", "details": "CellTiter-Glo luminescence; at 20 µM (top of the series) unless noted"}, "[8]": {"test": "decreased DLD-1 cellular survival, CellTiter-Glo luminescent readout, NPC compound collection, primary HTS (AID 1117346;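 active = compounds that lower survival of DLD-1 colon cancer cells in the luminescence readout, no cutoff given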)", "details": "DLD-1 viability, CellTiter-Glo luminescence; at 20 µM (top of the series)"}, "[9]": {"test": "differential killing of epithelial or mesenchymal cells, primary screen, imaging, PC-3E GFP, TEM4-18 mCherry, co-culture (AID 1345086;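 active = compounds killing one labelled cell type while sparing the other, by normalised counts and ratio limits, not self-fluorescent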;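 as to all read-outs here: cells exposed to compound for 72 h before imaging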;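 as to red/green cell ratio (normalised): normalised mesenchymal count divided by normalised epithelial count so high means epithelial killing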)", "details": "imaging cell counts, at 1 µM; for red/green cell ratio (normalised): actives lie on both sides, counts scaled to control wells, 1 = unselective"}, "[10]": {"test": "survival rescue of mitochondrial mutant cells in low glucose, primary screen, MELAS cybrids, Rieske KO mouse fibroblasts, CellTiter-Glo (AID 1508586);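 also: z relative to plate mean and SD of compound and empty wells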"}, "[11]": {"test": "liver-stage malaria parasite growth inhibition, primary screen, cell-based, HepG2, luciferase luminescence, HepG2 viability (AID 624349; in the data active = parasite load remaining mostly below about 12%, no sharp cut-off; inactive = mostly above about 10%;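 also: 100% = mean of DMSO negative control wells on the same plate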)", "details": "P. berghei liver stage in HepG2, luciferase luminescence, concentration not given here; parasite load remaining: stronger effect = lower value; viability: measured here: HepG2 viability without parasites"}, "[12]": {"target": "NAD(+) hydrolase SARM1 (Homo sapiens) (UniProt Q6SZW1)", "sequence (Q6SZW1 whole entry, looked up)": "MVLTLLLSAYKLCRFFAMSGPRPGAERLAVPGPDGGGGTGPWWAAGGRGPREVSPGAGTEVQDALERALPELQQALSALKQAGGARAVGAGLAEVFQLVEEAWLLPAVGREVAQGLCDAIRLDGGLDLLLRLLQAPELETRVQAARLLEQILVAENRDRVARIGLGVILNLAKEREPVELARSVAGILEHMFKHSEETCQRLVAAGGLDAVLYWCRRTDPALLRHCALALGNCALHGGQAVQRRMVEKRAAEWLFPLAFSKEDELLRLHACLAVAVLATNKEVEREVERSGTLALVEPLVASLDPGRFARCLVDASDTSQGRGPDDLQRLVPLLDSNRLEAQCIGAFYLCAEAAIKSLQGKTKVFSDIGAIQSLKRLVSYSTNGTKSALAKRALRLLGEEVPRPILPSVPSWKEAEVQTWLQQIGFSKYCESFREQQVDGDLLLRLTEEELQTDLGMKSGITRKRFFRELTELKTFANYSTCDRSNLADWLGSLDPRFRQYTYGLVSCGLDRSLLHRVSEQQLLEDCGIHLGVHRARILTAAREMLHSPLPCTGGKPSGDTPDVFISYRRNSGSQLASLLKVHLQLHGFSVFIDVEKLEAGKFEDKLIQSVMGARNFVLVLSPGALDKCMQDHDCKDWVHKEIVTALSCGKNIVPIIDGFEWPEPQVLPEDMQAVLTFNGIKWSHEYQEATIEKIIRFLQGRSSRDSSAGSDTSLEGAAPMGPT", "test": "SARM1 TIR NADase inhibitors, cell lysate, NAD-Glo luminescence (AID 1508614;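 active = compound whose remaining NAD level is above about 45 nM, limit read from the data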)", "details": "SAM-TIR HEK293T lysate NADase, at 1 µM, stronger effect = higher value"}, "[13]": {"test": "viability rescue of complex I mutant cybrids, primary screen, cell-based, galactose medium, ATP luminescence (AID 1645843;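 active = z-score of at least 1.8 in each of two replicates, scored against plate mean and spread of sample wells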;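 also: positive z means more ATP and so rescue of galactose-driven cybrid death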)", "details": "complex I mutant cybrid cells, 72 h, stronger effect = higher value"}, "[14]": {"system": "Aerobactin synthetase IucA (Klebsiella pneumoniae)", "test": "IucA aerobactin synthetase inhibitors, biochemical, Tocris library, absorbance (AID 1345561; call rule not given here;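 also: 100% = enzyme without compound and 0% = no enzyme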)", "details": "purified IucA enzyme assay, absorbance (OD) read-out; stronger effect = lower value;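 tested at 8 µM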"}, "[15]": {"test": "growth inhibition of DIPG glioma cells, dose response, cell-based, SU-DIPG-XVII, MIPE5.0, CellTiter-Glo, qHTS (AID 1347060; cut-off not given, nearly all actives have AC50 up to about 26 µM;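 also: cells exposed to compound for 48 hours before viability readout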)", "details": "SU-DIPG-XVII viability, CellTiter-Glo ATP luminescence"}, "[16]": {"test": "growth inhibition of DIPG glioma cells, dose response, cell-based, SU-DIPG-XIII, MIPE4.0, CellTiter-Glo, qHTS (AID 1347061; cut-off not given, nearly all actives have AC50 up to about 37 µM;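 also: cells exposed to compound for 48 hours before readout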)", "details": "SU-DIPG-XIII viability, CellTiter-Glo ATP luminescence"}, "[17]": {"test": "growth inhibition of DIPG glioma cells, dose response, cell-based, JHH-DIPG-1, MIPE4.0, CellTiter-Glo, qHTS (AID 1347062; cut-off not given, nearly all actives have AC50 up to about 27 µM;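 also: cells exposed to compound for two days before readout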)", "details": "JHH-DIPG-1 viability, CellTiter-Glo ATP luminescence"}, "[18]": {"test": "SU-DIPG-XXV glioma cell viability, MIPE5.0 library, qHTS (AID 1347068; cut-off not given, nearly all actives have IC50 up to about 30 µM)"}, "[19]": {"details": "measured here: epithelial PC-3E GFP cell survival"}, "[20]": {"details": "measured here: mesenchymal TEM4-18 mCherry cell survival"}, "[21]": {"details": "MELAS cybrid survival, CellTiter-Glo 48 h, stronger effect = higher value"}, "[22]": {"details": "Rieske KO mouse fibroblast survival, CellTiter-Glo 72 h"}}, "note": "“And” between values parts separate entries of the source, which are not always exact repeats. Equal entries are not always repeated. Inconclusive results are not listed. The source made the active and inactive calls.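 The calls were made as follows, unless noted: active = mean z-score across replicates of 1.96 or higher in either the MELAS or the Rieske mutant cell line; inactive = the rest.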", "data": [{"smiles": "C[C@@]12C(=O)OC(=O)[C@]1(C)C1CCC2O1", "values": [{"measurement": "nuclear beta-catenin stimulation", "setting": "[1]; at 10 µM", "value": "-1.7% (active)"}, {"measurement": "nuclear beta-catenin stimulation", "setting": "[1]; stimulation, at 2 µM", "value": 49.7, "unit": "%"}, {"measurement": "insulin secretion stimulation", "setting": "[2]", "value": "2.3% (inactive)"}, {"measurement": "viability decrease", "setting": "[3]", "value": "83.1% (active)"}, {"measurement": "tube area decrease", "setting": "[4]", "value": "111% (active)"}, {"measurement": "GLP1 secretion stimulation", "setting": "[5]", "value": "20.1% (active)"}, {"measurement": "inhibition of viability", "setting": "[6]", "value": "73% (active)"}, {"measurement": "viability decrease (inhibition)", "setting": "[7]", "value": "112% (active)"}, {"measurement": "viability decrease (inhibition)", "setting": "[8]", "value": "91% (active)"}, {"measurement": "red/green cell ratio (normalised)", "setting": "[9]", "value": "0.98 (inactive)"}, {"measurement": "normalised cell number", "setting": "[9]; [19]", "value": 1.02}, {"measurement": "normalised cell number", "setting": "[9]; [20]", "value": 1.01}]}, {"smiles": "Cc1c(F)c(N2CCNC(C)C2)cc2c1c(=O)c(C(=O)O)cn2C1CC1", "note": "(centres undefined)", "values": [{"measurement": "nuclear beta-catenin stimulation", "setting": "[1]; at 10 µM", "value": "0.7% (inactive)"}, {"measurement": "nuclear beta-catenin stimulation", "setting": "[1]; stimulation, at 2 µM", "value": -0.2, "unit": "%"}, {"measurement": "insulin secretion stimulation", "setting": "[2]", "value": "1.15% (inactive)"}, {"measurement": "viability decrease", "setting": "[3]", "value": "57.3% (active)"}, {"measurement": "tube area decrease", "setting": "[4]", "value": "-1% (inactive)"}, {"measurement": "GLP1 secretion stimulation", "setting": "[5]", "value": "-0.4% (inactive)"}, {"measurement": "inhibition of viability", "setting": "[6]", "value": "39.5% (inactive)"}, {"measurement": "viability decrease (inhibition)", "setting": "[7]", "value": "0% (inactive)"}, {"measurement": "viability decrease (inhibition)", "setting": "[8]", "value": "-10.1% (inactive)"}, {"measurement": "red/green cell ratio (normalised)", "setting": "[9]", "value": "1 (inactive)"}, {"measurement": "normalised cell number", "setting": "[9]; [19]", "value": 1.13}, {"measurement": "normalised cell number", "setting": "[9]; [20]", "value": 1.12}, {"measurement": "z-score", "setting": "[10]; [21]", "value": "0.28 (inactive)"}, {"measurement": "z-score", "setting": "[10]; [22]", "value": -0.0779}]}, {"smiles": "CC(O)(P(=O)(O)O)P(=O)(O)O", "values": [{"measurement": "parasite load remaining", "setting": "[11]", "value": "84.2% (inactive) and 72.4% (inactive) and 27.7% (inactive)"}, {"measurement": "viability", "setting": "[11]", "value": "97.4% and 110% and 90%"}, {"measurement": "nuclear beta-catenin stimulation", "setting": "[1]; at 10 µM", "value": "3.1% (inactive)"}, {"measurement": "nuclear beta-catenin stimulation", "setting": "[1]; stimulation, at 2 µM", "value": 1.7, "unit": "%"}, {"measurement": "insulin secretion stimulation", "setting": "[2]", "value": "0.9% (inactive)"}, {"measurement": "viability decrease", "setting": "[3]", "value": "12.5% (inactive)"}, {"measurement": "tube area decrease", "setting": "[4]", "value": "8.2% (inactive)"}, {"measurement": "GLP1 secretion stimulation", "setting": "[5]", "value": "1.6% (inactive)"}, {"measurement": "inhibition of viability", "setting": "[6]", "value": "9.4% (inactive)"}, {"measurement": "viability decrease (inhibition)", "setting": "[7]", "value": "2.7% (inactive)"}, {"measurement": "viability decrease (inhibition)", "setting": "[8]", "value": "9.1% (inactive)"}, {"measurement": "red/green cell ratio (normalised)", "setting": "[9]", "value": "0.95 (inactive)"}, {"measurement": "normalised cell number", "setting": "[9]; [19]", "value": 1.05}, {"measurement": "normalised cell number", "setting": "[9]; [20]", "value": 1}, {"measurement": "z-score", "setting": "[10]; [21]", "value": "-0.62 (inactive) and 0.631 (inactive)"}, {"measurement": "z-score", "setting": "[10]; [22]", "value": "-0.885 and -0.197"}, {"measurement": "remaining NAD", "setting": "[12]", "value": "10 nM (inactive)"}, {"measurement": "z-score", "setting": "[13]", "value": "-2.15 (inactive) and 0.43 (inactive)"}]}, {"smiles": "CC1=C(/C=C/C(C)=C/C=C/C(C)=C/C(=O)Nc2ccc(O)cc2)C(C)(C)CCC1", "values": [{"measurement": "parasite load remaining", "setting": "[11]", "value": "39.4% (inactive)"}, {"measurement": "viability", "setting": "[11]", "value": 108, "unit": "%"}, {"measurement": "nuclear beta-catenin stimulation", "setting": "[1]; at 10 µM", "value": "21.3% (inactive)"}, {"measurement": "nuclear beta-catenin stimulation", "setting": "[1]; stimulation, at 2 µM", "value": 39.9, "unit": "%"}, {"measurement": "insulin secretion stimulation", "setting": "[2]", "value": "2.3% (inactive)"}, {"measurement": "viability decrease", "setting": "[3]", "value": "98.8% (active)"}, {"measurement": "tube area decrease", "setting": "[4]", "value": "110% (active)"}, {"measurement": "GLP1 secretion stimulation", "setting": "[5]", "value": "2.4% (inactive)"}, {"measurement": "inhibition of viability", "setting": "[6]", "value": "90.4% (active)"}, {"measurement": "viability decrease (inhibition)", "setting": "[7]", "value": "118% (active)"}, {"measurement": "viability decrease (inhibition)", "setting": "[8]", "value": "94.3% (active)"}, {"measurement": "remaining activity", "setting": "[14]", "value": "97.3% (inactive)"}, {"measurement": "AC50", "setting": "[15]", "value": "20.9 µM (active)"}, {"measurement": "AC50", "setting": "[16]", "value": "34 µM (active)"}, {"measurement": "AC50", "setting": "[17]", "value": "2.7 µM (active)"}, {"measurement": "outcome", "setting": "[18]", "value": "inactive"}, {"measurement": "z-score", "setting": "[10]; [21]", "value": "0.416 (inactive)"}, {"measurement": "z-score", "setting": "[10]; [22]", "value": 0.408}, {"measurement": "z-score", "setting": "[13]", "value": "-0.95 (inactive) and -0.72 (inactive) and -2.12 (inactive)"}]}, {"smiles": "CN(C)CCCOc1nn(Cc2ccccc2)c2ccccc12", "values": [{"measurement": "nuclear beta-catenin stimulation", "setting": "[1]; at 10 µM", "value": "2.1% (inactive)"}, {"measurement": "nuclear beta-catenin stimulation", "setting": "[1]; stimulation, at 2 µM", "value": 0.5, "unit": "%"}, {"measurement": "insulin secretion stimulation", "setting": "[2]", "value": "86.5% (active)"}, {"measurement": "viability decrease", "setting": "[3]", "value": "21.7% (inactive)"}, {"measurement": "tube area decrease", "setting": "[4]", "value": "12.8% (inactive)"}, {"measurement": "GLP1 secretion stimulation", "setting": "[5]", "value": "6% (inactive)"}, {"measurement": "inhibition of viability", "setting": "[6]", "value": "46% (inactive)"}, {"measurement": "viability decrease (inhibition)", "setting": "[7]", "value": "82.6% (active)"}, {"measurement": "viability decrease (inhibition)", "setting": "[8]", "value": "84.1% (active)"}, {"measurement": "red/green cell ratio (normalised)", "setting": "[9]", "value": "0.88 (inactive)"}, {"measurement": "normalised cell number", "setting": "[9]; [19]", "value": 1.01}, {"measurement": "normalised cell number", "setting": "[9]; [20]", "value": 0.89}, {"measurement": "z-score", "setting": "[10]; [21]", "value": "-0.315 (inactive) and 0.45 (inactive) and -0.608 (inactive)"}, {"measurement": "z-score", "setting": "[10]; [22]", "value": "-0.145 and 0.0321 and -1.45"}, {"measurement": "remaining NAD", "setting": "[12]", "value": "10 nM (inactive)"}, {"measurement": "z-score", "setting": "[13]", "value": "-0.89 (inactive)"}]}]}
